Results filed as inconclusive are left out. Active and inactive are the calls of the source. Calls follow the shape of the dose curve; as a rule, active = well fitted inhibition curve with a large enough effect; inconclusive = small, poorly fitted or top-dose-only effect; inactive = flat fitted curve, though single readings scatter.
Experiments:
Experiment in all cases: qHTS assay to identify novel small-molecules to repurpose for Merkel cell carcinoma treatment (AID 1296009); also: nearly all actives have a fitted effect of over 60% in size
HACAT = conditions: MCC and control cell lines, CellTiter-Glo viability, 72 h; at 44.8 µM (top of the series) unless noted
Procedure, shortened: (§1)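 Cell viability measured by CellTiter-Glo following 72 hr compound treatment at 37 degree celsius, with NPC and MIPE libraries tested in 8- and 11-point concentration series.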

MCC-13 = conditions: MCC and control cell lines, CellTiter-Glo viability, 72 h; series mostly up to 46 µM
Procedure, shortened: as §1

MCC-26 = conditions: MCC and control cell lines, CellTiter-Glo viability, 72 h; series mostly up to 46 µM
Procedure, shortened: as §1

MKL-1 = conditions: MCC and control cell lines, CellTiter-Glo viability, 72 h; series mostly up to 46 µM
Procedure, shortened: as §1

NIH3T3 = conditions: MCC and control cell lines, CellTiter-Glo viability, 72 h; at 44.8 µM (top of the series) unless noted
Procedure, shortened: as §1

UISO = conditions: MCC and control cell lines, CellTiter-Glo viability, 72 h; series mostly up to 46 µM
Procedure, shortened: as §1

WaGa = conditions: MCC and control cell lines, CellTiter-Glo viability, 72 h; series mostly up to 46 µM
Procedure, shortened: as §1

HEK293T = conditions: MCC and control cell lines, CellTiter-Glo viability, 72 h; at 44.8 µM (top of the series)
Procedure, shortened: as §1

MKL-2 = conditions: MCC and control cell lines, CellTiter-Glo viability, 72 h; series mostly up to 46 µM
Procedure, shortened: as §1

Measured: Potency
Potency is read from the fitted curve at half-maximal effect.

O=C(O)CCc1nc(-c2ccccc2)c(-c2ccccc2)o1
inactive: HACAT | MCC-13 | MCC-26 | MKL-1 | NIH3T3 | UISO | WaGa

CS(=O)c1ccc(-c2nc(-c3ccc(F)cc3)c(-c3ccncc3)[nH]2)cc1 (stereo not given)
inactive: HEK293T | MCC-13 | MKL-1 | MKL-2 | UISO

C[C@H](NC(=O)C(=O)Nc1ccccc1C(C)(C)C)C(=O)N[C@@H](CC(=O)O)C(=O)COc1c(F)c(F)cc(F)c1F
inactive: HACAT | MCC-26 | NIH3T3
active: MKL-1 20.9 µM | MKL-2 16.6 µM

NC(=O)[C@@H](CCC(F)(F)F)N(Cc1ccc(-c2ncon2)cc1F)S(=O)(=O)c1ccc(Cl)cc1
inactive: MCC-13 | MCC-26 | MKL-1 | MKL-2 | UISO | WaGa

CC(C)n1cnc2c(NCCCCCCNC(=O)OC(C)(C)C)nc(NCCO)nc21
inactive: MCC-13 | MCC-26 | MKL-1 | MKL-2 | UISO

C[N+](C)(C)CC(=O)O
inactive: MCC-13 | MCC-26 | MKL-1 | MKL-2 | UISO | WaGa

COCCOC(=O)C1=C(C)NC2=C(C(=O)CC(c3ccccc3OC)C2)C1c1cccc(O)c1 (stereo not given)
inactive: MCC-13 | MCC-26 | MKL-1

CN(C)CCC=C1c2ccccc2COc2ccc(CC(=O)O)cc21
inactive: HACAT | MCC-13 | MCC-26 | MKL-1 | MKL-2 | NIH3T3 | UISO | WaGa

CCCCCN(C)CCC(O)(P(=O)(O)O)P(=O)(O)O
inactive: MCC-13 | MCC-26 | MKL-1 | MKL-2 | NIH3T3 | UISO | WaGa

COc1cc2nc(-c3ccc(N4CCN(C)CC4)cc3)nc(NCCN3CCOCC3)c2cc1OC
active: MCC-13 9.35 µM | MCC-26 9.35 µM | MKL-1 0.0235 µM | MKL-2 0.105 µM | UISO 0.118 µM | WaGa 0.118 µM

O=C(O)c1c(Cl)c(Cl)c(Cl)c(Cl)c1-c1c2cc(I)c(=O)c(I)c-2oc2c(I)c(O)c(I)cc12
inactive: HACAT | UISO

CC(C)C(=O)Oc1ccc(CO)cc1[C@H](CCN(C(C)C)C(C)C)c1ccccc1
inactive: HACAT | MCC-13 | MKL-1 | MKL-2 | NIH3T3 | UISO | WaGa

COc1cccc2c1CCCC2CCCN1CCN(C2CCCCC2)CC1 (stereo not given)
inactive: MCC-13 | MCC-26 | MKL-1

O=C(NCc1ccccc1)c1csc(Nc2ccncn2)n1
inactive: HACAT
active: MKL-1 8.33 µM | UISO 23.5 µM

Cc1ccc(Nc2cc(-c3cccc(N4C(=O)c5ccccc5C4=O)c3)ncn2)cc1NS(C)(=O)=O
inactive: HACAT | MCC-13 | MKL-1 | MKL-2 | NIH3T3 | UISO | WaGa

O=C(O)c1cc(O)c2c(c1)C(=O)c1cccc(O)c1C2=O
inactive: HACAT inactive [at 92 µM] | MCC-13 | MCC-26 | MKL-1 | MKL-2 | WaGa

O=c1cc(-c2ccccc2)oc2cc(O)cc(O)c12
inactive: MCC-13 | MCC-26 | MKL-1 | MKL-2 | UISO | WaGa

O=C(NC1CCOCC1)c1ccc(-c2cc(-c3cn[nH]c3-c3ccccn3)ccn2)cc1
inactive: HACAT | MCC-13 | MCC-26 | MKL-1 | MKL-2 | UISO | WaGa

CC=CCC(C)C(O)C1C(=O)NC(CC)C(=O)N(C)CC(=O)N(C)C(CC(C)C)C(=O)NC(C(C)C)C(=O)N(C)C(CC(C)C)C(=O)NC(C)C(=O)NC(C)C(=O)N(C)C(CC(C)C)C(=O)N(C)C(CC(C)C)C(=O)N(C)C(C(C)C)C(=O)N1C (stereo not given)
inactive: HACAT | MCC-13 | MKL-1 | WaGa

O=C(O)c1cc(-c2ccccc2)nc2ccccc12
inactive: HACAT | HEK293T | MCC-13 | MKL-1 | MKL-2 | NIH3T3 | UISO | WaGa

CC1(C)CCC2=C(O1)c1ccccc1C(=O)C2=O
inactive: HACAT | MCC-26
active: WaGa 26.4 µM

CC1(C)O[C@H]2C[C@@H]3[C@H]4CCC5=CC(=O)C=C[C@]5(C)[C@@]4(F)[C@@H](O)C[C@]3(C)[C@]2(C(=O)CO)O1
active: MKL-1 18.7 µM | WaGa 13.2 µM
inactive: MCC-13 | UISO

O=C1C[C@@H](c2ccc(O)cc2)Oc2cc(O)cc(O)c21
inactive: MCC-13 | MCC-26 | MKL-1 | MKL-2 | UISO | WaGa

CCS(=O)(=O)N1CC(CC#N)(n2cc(-c3ncnc4[nH]ccc34)cn2)C1
inactive: MCC-13 | MCC-26 | MKL-1 | MKL-2 | UISO | WaGa

— PubChem BioAssay (NCATS)
